Data reported in ChEMBL document CHEMBL1201862, “PubChem BioAssay data set” (2004).
Screen size: about 400,000 compounds; about 2,100 (0.53%) were called active. Not shown: some 14% with an inconclusive outcome. How the calls were made is not given here. The entries come from a sample that favours actives as a whole.

molecular target: Ataxin-2 (Homo sapiens) (UniProt Q99700); assay: qHTS for Inhibitors of ATXN expression.; format: functional
Sequence (Q99700 whole entry): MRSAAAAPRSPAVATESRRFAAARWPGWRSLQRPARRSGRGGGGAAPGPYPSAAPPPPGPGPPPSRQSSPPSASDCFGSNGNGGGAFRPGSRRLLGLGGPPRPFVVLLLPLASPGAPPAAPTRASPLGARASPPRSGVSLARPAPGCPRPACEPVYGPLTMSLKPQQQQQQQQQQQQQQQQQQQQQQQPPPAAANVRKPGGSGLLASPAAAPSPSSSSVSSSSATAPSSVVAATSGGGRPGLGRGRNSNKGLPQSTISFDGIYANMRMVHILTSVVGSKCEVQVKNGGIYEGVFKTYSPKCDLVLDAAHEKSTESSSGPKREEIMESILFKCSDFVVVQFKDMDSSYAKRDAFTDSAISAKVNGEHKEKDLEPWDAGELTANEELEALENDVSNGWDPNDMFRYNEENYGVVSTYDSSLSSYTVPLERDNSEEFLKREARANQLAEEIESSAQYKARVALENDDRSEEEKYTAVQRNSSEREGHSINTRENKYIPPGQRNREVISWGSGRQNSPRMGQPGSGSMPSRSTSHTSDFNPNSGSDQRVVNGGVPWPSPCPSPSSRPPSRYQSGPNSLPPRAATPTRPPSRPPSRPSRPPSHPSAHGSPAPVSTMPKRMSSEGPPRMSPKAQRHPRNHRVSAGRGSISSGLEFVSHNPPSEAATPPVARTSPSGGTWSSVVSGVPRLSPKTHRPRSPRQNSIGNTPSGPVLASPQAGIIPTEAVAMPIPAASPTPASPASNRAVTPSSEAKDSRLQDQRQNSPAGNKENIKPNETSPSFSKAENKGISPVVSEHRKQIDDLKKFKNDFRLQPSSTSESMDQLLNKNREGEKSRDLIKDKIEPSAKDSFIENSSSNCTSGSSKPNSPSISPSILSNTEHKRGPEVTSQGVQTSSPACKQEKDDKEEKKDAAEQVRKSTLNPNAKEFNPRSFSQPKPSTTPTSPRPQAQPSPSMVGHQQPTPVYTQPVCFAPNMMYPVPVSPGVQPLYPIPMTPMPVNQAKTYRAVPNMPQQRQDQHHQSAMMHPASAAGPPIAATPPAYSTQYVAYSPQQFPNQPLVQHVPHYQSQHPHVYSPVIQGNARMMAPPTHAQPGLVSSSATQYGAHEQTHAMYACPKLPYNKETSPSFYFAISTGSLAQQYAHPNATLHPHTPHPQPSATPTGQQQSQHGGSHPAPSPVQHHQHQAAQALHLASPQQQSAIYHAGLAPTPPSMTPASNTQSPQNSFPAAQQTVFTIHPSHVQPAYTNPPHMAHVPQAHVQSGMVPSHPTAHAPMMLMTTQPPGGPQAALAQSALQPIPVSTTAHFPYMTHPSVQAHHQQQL

Compound	Potency
CN(C)CCCN=C(S)Nc1ccc(Oc2ccccc2)cc1	inactive
COc1ccc2c(Sc3ccccc3)c(C(=O)N3CCC(C)CC3)[nH]c2c1	39.8 µM (active)
COc1ccc(OC)c(NC(=O)c2nc3ccccc3s2)c1	inactive
NC(=O)c1sc2nnc(-c3ccccc3)c(-c3ccccc3)c2c1N	inactive
COCCCn1/c(=N/C(C)=O)c(C#N)cc2c(=O)n3cccc(C)c3nc21	inactive
CC(=O)N(Cc1ccccn1)Cc1ccco1	inactive
Cc1ccc(C(=O)C2=C(O)C(=O)N(Cc3cccnc3)C2c2ccc(Cl)cc2)o1 (stereo not given)	inactive
CC1CCCCC12NC(=O)N(CC(=O)N(C)Cc1nc(O)c3ccccc3n1)C2=O (stereo not given)	inactive
COc1cccc2c1c(NC(=O)c1cc(C)on1)nn2C	inactive
COc1ccc(OC(C)C(=O)N(C)Cc2nc(-c3ccc(C)cc3)no2)cc1 (stereo not given)	inactive
CCN(CC)c1ccc2cc(S(=O)(=O)c3ccc(Cl)cc3)c(=O)oc2c1	inactive
Cc1noc(C)c1COc1ccc(C(=O)NCCc2ccc(S(N)(=O)=O)cc2)cc1	inactive
Cc1c(-c2ccccc2)cnc2c(C)cccc12	inactive
CC(C)C(=O)NNC(=O)CSc1nnc(-c2ccccc2)c(-c2ccccc2)n1	inactive
O=C1c2cccc3c(O)ccc(c23)C(=O)N1Cc1ccccc1	inactive
O=C(CCSc1ccc(Br)cc1)c1ccc(O)cc1	39.8 µM (active)
CC(C)OC(=O)CSc1nnc(COc2ccc([N+](=O)[O-])cc2)n1C	inactive
CC(Nc1nc(-c2ccc(F)cc2)cs1)c1nc2cc(C(F)(F)F)ccc2n1CCCO (stereo not given)	22.4 µM (active)
COc1ccc(CNC[C@@H](CCCCN(C)Cc2ccc(OC)cc2)N2C[C@H](c3ccccc3)N(CCc3ccc(Cl)c(Cl)c3)C(=O)C2=O)cc1	25.1 µM (active)
CCN1CCC(O)(/C=C/c2ccc(C(C)C)cc2)C(C(=O)/C=C/c2ccc(C(C)C)cc2)C1 (stereo not given)	25.1 µM (active)
O=C(CC1C(=O)NC2CCCCC2N1C(=O)c1ccc([N+](=O)[O-])cc1)Nc1ccccc1 (stereo not given)	inactive
COc1ccc(NC(=O)NS(=O)(=O)c2ccc(C)cc2)cn1	inactive
NC(=O)c1c(NC(=O)c2ccc(S(=O)(=O)N3CCOCC3)cc2)sc2c1CCCCC2	inactive

Compound	Potency
CS(=O)(=O)c1ccc(C(=O)NCCN2C(=O)S/C(=C\c3cccnc3)C2=O)cc1[N+](=O)[O-]	11.2 µM (active)
C=CCC[C@@H](Cc1ccc(F)cc1)C(=O)OC[C@@H](C)NC(=O)[C@H](CC=C)CC(=O)N(CCO)Cc1ccccc1	39.8 µM (active)
O=C(NCCc1ccc(Cl)cc1)c1ccc2c(c1)N(Cc1ccc(F)cc1Cl)C(=O)CS2	14.1 µM (active)
Cn1nc(-c2ccccn2)nc2c(=O)n(C)c(=O)nc1-2	17.8 µM (active)
CC(C)C(OC(=O)CN1C(=O)COc2ccccc21)C(=O)NC1CCCCC1 (stereo not given)	inactive
COC(=O)C1=CN(Cc2ccccc2)C=C(C(=O)OC)C1c1cc(F)ccc1F	inactive
CC1=C(C(=O)N2CCCCCC2)CC(CC(=O)NCCCCc2ccccc2)C(=O)N1CCC1=CCCCC1 (stereo not given)	17.8 µM (active)
O=[N+]([O-])c1ccc(N/N=C/c2ccc(OCc3cccc4ccccc34)cc2)nc1	inactive
COc1ccccc1CN1CCc2c([nH]c3ccccc23)C1	inactive
COc1ccccc1C1C=C(c2ccc(F)cc2)Nc2nc(-c3ccc(Cl)cc3)nn21 (stereo not given)	inactive
CC(Sc1nnc(-c2cccnc2)o1)C(=O)NC1CCCCC1 (stereo not given)	inactive
CCOC(=O)c1cc2c(=O)n3ccccc3nc2n(C(C)C)/c1=N/C(=O)c1c(-c2ccccc2Cl)noc1C	inactive
Cc1ccc(N2C(=O)/C(=C\Nc3ccccc3-c3nnc(S)nc3O)c3ccccc3C2=O)c(C)c1	17.8 µM (active)
CCC1CCCCN1CCCNC(=O)c1cc2c(Cl)nc3ccccc3c2s1 (stereo not given)	31.6 µM (active)
O=c1cc(-c2ccccc2)c2cc(Cl)c(O)c(CN3CCOCC3)c2o1	inactive
NNC(=O)c1oc2nc(-c3ccccc3)cc(-c3ccco3)c2c1N	inactive
COc1ccc(C(=O)N2CCNC(=O)C2CC(=O)Nc2ccc(C)cc2)cc1 (stereo not given)	inactive
COc1ccc(-n2c3nc4ccccc4nc3c3c(=N)oc(C)nc32)cc1	inactive
C/C(=N\Nc1nc2ccccc2[nH]1)c1cc2ccccc2o1	inactive
OC[C@@H]1[C@@H](c2ccccc2)C(c2ccc(F)cc2)=NN1c1ccccc1	inactive
OC(c1cc(C(F)(F)F)nc2c(C(F)(F)F)cccc12)C1CCCCN1 (stereo not given)	20 µM (active)
COc1ccc(C2C3=C(CCCC3=O)N(CC(=O)O)C3=C2C(=O)CCC3)cc1	inactive
